The campaign covered roughly 48,000 compounds. About 13,000 (27%) showed an effect of 50% or more. The list shows a part of the results.
system: Wolbachia pipientis; test: Anti-Wolbachia Cell-Based Screen; assay type: functional; design: scale not given: in the data most compounds retested in dose-response had high values; details: 5 µM

Structure (SMILES) | Percent Effect
O=C(CNC(=O)C1CC1)NCc1ccc(Cl)s1 | 12.79%
O=C(C1CCOC1)N1CCc2ncnc(NC3CCC3)c2CC1 (stereo unspecified) | -0.188%
Cc1ccc(-c2nn(-c3cccc(F)c3)cc2CN(CCO)CCO)o1 | 2.921%
CCCN1CCCn2nc(CNC(=O)CC3CCS(=O)(=O)C3)cc2C1 (stereo unspecified) | -3.917%
Cc1ccc(CN2CCc3c(COCC4CC4)nn(C)c3C2)s1.O=C(O)C(F)(F)F | 115.6%
O=C(O)C1(Cc2ccc(F)cc2F)CCCN(Cc2ccccn2)C1 (stereo unspecified) | -12.03%
CC(C)(O)c1cn(C2CCN(c3ncccc3Cl)CC2)nn1 | -4.75%
COCCNC(=O)c1cc(S(=O)(=O)N2CCCCCC2)cs1 | 97.81%
CN(Cc1ccccc1)CC(O)Cn1cnc2ccccc2c1=O (stereo unspecified) | 5.606%
Cc1nc(CN2CCc3nn(C(C)C)c(=O)cc3C2)oc1C | -3.167%
CCOC(=O)C1CN(S(=O)(=O)C2CC2)Cc2ncn(CC)c21 (stereo unspecified) | -2.058%
O=C(CN1C[C@H]2CC[C@@H]1CN(Cc1ccccn1)C2)Nc1ccccc1 | 0.8626%
CCn1cc(CN2CCCN(C(=O)c3cccn3C)CC2)cn1 | 145.7%
CN1CC(C(=O)NCc2cccnc2-n2cccn2)CC1=O (stereo unspecified) | 63.73%
COc1ccc(CC(=O)N2CC[C@@H]3NC(=O)CC[C@@H]32)cc1 | -10.22%
CCC(=O)NC(c1ccc(C)cc1)c1cccc(S(C)(=O)=O)c1 (stereo unspecified) | 96.25%
CCSc1ccc(C(C)NC(=O)CNS(C)(=O)=O)cc1 (stereo unspecified) | 4.212%
O=C(O)CCc1cccc(C2CCCN2Cc2ccc(F)c(F)c2)n1 (stereo unspecified) | -6.193%
COc1cc(C#N)ccc1OCC(=O)N(C1CC1)C(C)c1ccco1 (stereo unspecified) | -6.369%
CCn1ncc(S(=O)(=O)N[C@@H]2CC[C@@H](n3ccnc3C)[C@@H]2O)c1C | 115.7%
O=C(CNC(=O)c1cc(Cl)ccn1)Nc1nccs1 | -9.837%
Cc1nc(CN2C(=O)COC3(CCN(Cc4ccsc4)CC3)C2C)cs1.O=C(O)C(F)(F)F (stereo unspecified) | 114.5%
CC(C)S(=O)(=O)N1CCCC(c2cccc(C(=O)O)c2)C1 (stereo unspecified) | 13.9%

Structure (SMILES) | Percent Effect
CC(C(=O)N1CCCCC1)n1nc(-c2cccs2)cc(N)c1=O (stereo unspecified) | 96.7%
Cc1cc2n(n1)CC(CNC1CCN(C(=O)C3CC3)CC1)CN2 (stereo unspecified) | 1.236%
Cc1nc(C2CCCN2Cc2ncc(C(C)C)o2)no1 (stereo unspecified) | 8.273%
Cc1cnn(CCC(=O)Nc2ccc(F)cc2OCC2CC2)c1 | -3.72%
Cc1ccccc1C1CN(c2cnn(C)c(=O)c2Cl)CCO1 (stereo unspecified) | 91.27%
CN(Cc1ccco1)C(=O)CN1CCCCC1Cn1cccn1 (stereo unspecified) | 4.659%
CC(C)CN1CCC2(C=C(C(=O)N(C)C)c3ccccc32)CC1.O=C(O)C(F)(F)F | 90.84%
N#CC1(C(=O)N2CCN(Cc3cscn3)CC2)CCCC1 | -7.08%
c1cc(C2CCN(Cc3ccc4c(c3)OCO4)CC2)ccn1 | 106.9%
COc1ccc2c(c1)C(=O)CC1(CCN(Cc3ccc(F)cc3)CC1)O2 | 107.4%
CN(Cc1ccc(Cl)s1)C(=O)NCCN1CCCCCC1=O | -12.97%
Cc1nn(C)cc1CN1CCc2nc(-c3cccnc3)nc(O)c2C1 | 87.93%
CCS(=O)(=O)N1CC[C@H]2O[C@@H](c3nnc(C)o3)CC[C@H]21 | -3.387%
CCN1CC2(CCOCC2)c2cc(NS(=O)(=O)CC)ccc21.O=C(O)C(F)(F)F | 93.24%
Cl.c1cnc(Nc2cc(CCC3CCCNC3)ccn2)cn1 (stereo unspecified) | 75.77%
COCCN(C)C(=O)Nc1ccn(-c2cccc(C(F)(F)F)c2)n1 | -15.63%
CC(C)(C)C(=O)NCCn1ccc(-c2ccncc2)n1 | -1.821%
CCc1cnccc1C(=O)NC1CCN(C(=O)C2CCCCC2)CC1 | 87.11%
NC(=O)CSCCC(=O)N1CCCC1c1ccsc1 (stereo unspecified) | -6.046%
O=C(C1CN(CC2CC2)CC12CCOCC2)N1CCOCC1.O=C(O)C(F)(F)F (stereo unspecified) | 0.7969%
O=C(CCS(=O)(=O)C1CCCC1)NCCc1ccc2c(c1)OCCO2 | -0.351%
CC1N(CC2CC2)C(=O)COC12CCN(C(=O)c1ccno1)CC2 (stereo unspecified) | -9.759%
Cc1nc(-c2ccsc2)ccc1C(=O)O | -6.285%

Structure (SMILES) | Percent Effect
COCCCNC(=O)CN(C)C(C)c1nc(C)no1 (stereo unspecified) | 131.6%
CCc1cc(N2CCC(NC3CCOCC3)CC2)nc(N(C)C)n1 | -0.7364%
Cc1cnc(N2C[C@@H]3[C@@H](C2)OCC(=O)N3CCN(C)C)nc1.O=C(O)C(F)(F)F | -6.584%
COc1cc2c(cc1OC)S(=O)(=O)N(Cc1ccccc1C)C2=O | -3.651%
COC1COC2(CCN(C(=O)c3cnc(C)cn3)CC2)C1 (stereo unspecified) | 14.55%
COCCOCCCC(=O)N1CCC(Cc2ccccc2OC)CC1 | -18.09%
Cc1ccc(-n2c(COCC(=O)O)nc3c(C)cccc32)nc1 | -11.98%
COCc1cc(O)nc(C2CCCN(Cc3ccc(OC)cc3)C2)n1 (stereo unspecified) | 126.6%
O=C(O)C(F)(F)F.O=C(c1ccoc1)N1CCO[C@]2(CCC[C@H]2COCc2cccnc2)C1 | 1.703%
NC(=O)[C@@H]1Cc2ccccc2CN1CCc1cccs1 | -22.09%
O=C(O)C(F)(F)F.O=C(O)C(F)(F)F.c1cnn(Cc2cnc3n2CCN(CC2CCCCC2)C3)c1 | -2.959%
CNC(=O)CN1CCOC(c2ccccc2C(F)(F)F)C1 (stereo unspecified) | -19.7%
COc1ccc(NC(=O)CCC2CCCN(S(=O)(=O)C3CC3)C2)cc1Cl (stereo unspecified) | 5.788%
CSCCC(C)NC(=O)N1CCSC(C)(C)C1 (stereo unspecified) | 17.63%
COc1c(C)cnc(CN2CCOC(Cn3nc(C)nc3C)C2)c1C (stereo unspecified) | -9.057%
O=C(NCc1csc(Br)c1)c1cnccn1 | 122.2%
Cc1ccc(CN2Cc3ccnn3CC(C(=O)NCC3CC3)C2)o1.O=C(O)C(F)(F)F.O=C(O)C(F)(F)F (stereo unspecified) | 99%
CCc1n[nH]c(C(=O)N2CCC3(CCCN(CCOC)C3=O)C2)c1C (stereo unspecified) | 116.4%
O=C(NC[C@]1(O)CN(Cc2ccccc2F)C[C@H]1O)c1ccccn1 | -4.429%
CCN(CC)C(=O)CCNC(=O)c1ccccc1N1CCOCC1 | -16.45%
O=C(O)C(F)(F)F.O=C(c1ccco1)N1CCCC2(CN(Cc3cccs3)CCO2)C1 (stereo unspecified) | 7.002%
CCCN1CCN(C(=O)Cn2nc(C(F)(F)F)c(Br)c2C2CC2)CC1 | 112.9%
CS(=O)(=O)N1CCO[C@@H]2CN(Cc3ccc(F)cc3)CC[C@@H]2C1.O=C(O)C(F)(F)F | -0.3298%

Structure (SMILES) | Percent Effect
Cc1ccc(C(=O)NCCS(=O)(=O)Cc2ccccc2)c(C)c1 | 5.407%
COc1c(CNC2CCOc3ccccc32)c(C)nn1C (stereo unspecified) | -8.703%
Cc1cc(C)c(Cn2cncn2)cc1CN1CC[C@H](CO)[C@@H](O)C1 | 2.193%
COc1ccc(S(=O)(=O)Cc2noc(CC(C)C)n2)cc1 | -2.844%
O=C1CC2(CCCCC2)C(=O)N1CC(O)COCc1ccccc1F (stereo unspecified) | -27.41%
O=C(NCc1n[nH]c2c1CCCCC2)c1cnn2c1CCCC2 | -12.98%
Cc1ccc(N2C[C@H](C(=O)NCC3CC3)[C@@H]3CCO[C@@H]3C2)nn1.O=C(O)C(F)(F)F | 0.6774%
CCn1ncc2c1C(COC)N(C(=O)CCc1ccccc1)CC2.O=C(O)C(F)(F)F (stereo unspecified) | 87.3%
Cc1noc(OCCOc2cccc(C#N)c2)n1 | 0.996%
OC1CCCN(Cc2c(-c3ccco3)[nH]c3ncccc23)C1 (stereo unspecified) | -4.635%
O=C(CN1CCCCC1Cn1cncn1)NCCC1=CCCCC1 (stereo unspecified) | -14.45%
CC(NCc1ccc(-c2ccc(F)cc2)o1)c1nnc2n1CCC2 (stereo unspecified) | 11.28%
CN1CCN(S(=O)(=O)c2cncc(F)c2)c2ccccc2C1 | -3.116%
Cc1cnn(CC2CCCN2C(=O)c2ccccc2-n2cccn2)c1 (stereo unspecified) | 86.06%
CC(=O)N1CCC(NC(=O)N2CCCC2c2ccsc2)CC1 (stereo unspecified) | -39.95%
CCN(C(=O)c1nc2c(s1)CCCN2C(C)=O)C(C)C | 127.1%
COc1ccccc1C1Cn2c(C)cnc2CN1Cc1ccc(C)nc1 (stereo unspecified) | 131%
CC(=O)c1cccc(NC(=O)CN2CCCCC2C2OCCO2)c1 (stereo unspecified) | 12.92%
Cc1ccc(C(=O)N2C[C@H]3CCC[C@@]3(COCc3cccnc3)C2)s1 | -11.48%
O=c1[nH]c2c(c(=O)n1C1CCCCC1)CCC2Nc1ccccc1Cl (stereo unspecified) | 4.437%
Cc1ccc(C(CNCc2c[nH]nc2C)N(C)C)cc1.Cl (stereo unspecified) | -30.61%
CCC(=O)N1CSCC1C(=O)Nc1ccccc1-c1cccs1 (stereo unspecified) | -5.499%
